# PubChem BioAssay (NCATS)
# Inconclusive results are not listed. A call without a number means that no potency is given here. Where a structure was tested more than once in an assay, its records may differ in their call. The source made the active and inactive calls. Unless noted, the call rests on the fitted dose curve; in most records, active means well fitted curve in the direction sought with a large enough effect; inconclusive means small, poorly fitted or top-dose-only effect, or another doubt; inactive means no such curve, though single readings can be large; an effect the other way counts as inactive or inconclusive.
# How the values were obtained:
# [1] = biological target: Vitamin D3 receptor (Homo sapiens) (UniProt P11473); experiment: qHTS assay for small molecule antagonists of vitamin D receptor signaling (AID 588541; calls by dose curve;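 further: receptor activated by calcitriol during compound treatment; series mostly up to about 77 µM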)
# Sequence of Vitamin D3 receptor (Homo sapiens) (P11473 whole entry, looked up): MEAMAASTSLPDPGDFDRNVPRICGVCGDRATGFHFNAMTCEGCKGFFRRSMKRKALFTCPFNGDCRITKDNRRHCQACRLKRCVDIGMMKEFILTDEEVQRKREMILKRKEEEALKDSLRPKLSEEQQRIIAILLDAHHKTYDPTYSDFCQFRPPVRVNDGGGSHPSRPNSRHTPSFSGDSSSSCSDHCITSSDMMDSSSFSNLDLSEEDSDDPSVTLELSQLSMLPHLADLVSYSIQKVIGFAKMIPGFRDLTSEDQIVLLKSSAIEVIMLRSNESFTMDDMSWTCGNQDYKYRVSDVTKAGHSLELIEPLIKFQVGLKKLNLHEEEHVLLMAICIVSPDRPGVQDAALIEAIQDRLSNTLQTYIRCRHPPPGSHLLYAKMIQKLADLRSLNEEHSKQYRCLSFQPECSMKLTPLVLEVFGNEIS
# How it was run: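 VDR-UAS-bla HEK293T cells in 2% charcoal-stripped FBS were stimulated with 1-alpha,25-dihydroxyvitamin D3 (3 nM final) plus compound for 16 h at 37 C. The beta-lactamase CCF4 readout was normalized to 50 nM agonist and DMSO, and Hill fits gave IC50.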
# [2] = biological target: Vitamin D3 receptor (Homo sapiens) (UniProt P11473); experiment: qHTS assay for small molecule agonists of vitamin D receptor signaling (AID 588543; calls by dose curve)
# How it was run: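 Agonist-mode beta-lactamase reporter: HEK293T VDR-UAS-bla cells in charcoal-stripped 2% FBS, compound series 16 h 37 C, CCF4 2 h RT. EC50 from Hill fit, scaled against DMSO and 50 nM calcitriol control.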
# [3] = qHTS assay for small molecule agonists of retinoid X receptor alpha signaling (AID 588544; calls by dose curve); details: HEK293T RXRa-UAS-bla, beta-lactamase reporter, 18 h; 530 nm emission
# [4] = biological target: Retinoic acid receptor RXR-alpha (Homo sapiens) (UniProt P19793); experiment: as above
# Sequence of Retinoic acid receptor RXR-alpha (Homo sapiens) (P19793 whole entry, looked up): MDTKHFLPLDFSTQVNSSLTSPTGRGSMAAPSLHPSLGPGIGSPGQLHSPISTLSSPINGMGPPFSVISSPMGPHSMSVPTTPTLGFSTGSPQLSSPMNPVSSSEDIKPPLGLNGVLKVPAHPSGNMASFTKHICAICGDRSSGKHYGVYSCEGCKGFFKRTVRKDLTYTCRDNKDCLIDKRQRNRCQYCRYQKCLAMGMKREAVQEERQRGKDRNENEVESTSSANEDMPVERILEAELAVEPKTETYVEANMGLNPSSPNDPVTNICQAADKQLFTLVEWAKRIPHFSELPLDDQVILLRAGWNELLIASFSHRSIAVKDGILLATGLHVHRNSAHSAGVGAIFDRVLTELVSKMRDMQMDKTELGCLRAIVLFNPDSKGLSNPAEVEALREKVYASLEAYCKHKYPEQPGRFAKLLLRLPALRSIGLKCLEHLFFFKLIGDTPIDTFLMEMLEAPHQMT
# [5] = biological target: Thyroid hormone receptor beta (Homo sapiens) (UniProt P10828); experiment: qHTS assay for small molecule agonists of thyroid hormone receptor beta signaling (AID 588545; calls by dose curve)
# Sequence of Thyroid hormone receptor beta (Homo sapiens) (P10828 whole entry, looked up): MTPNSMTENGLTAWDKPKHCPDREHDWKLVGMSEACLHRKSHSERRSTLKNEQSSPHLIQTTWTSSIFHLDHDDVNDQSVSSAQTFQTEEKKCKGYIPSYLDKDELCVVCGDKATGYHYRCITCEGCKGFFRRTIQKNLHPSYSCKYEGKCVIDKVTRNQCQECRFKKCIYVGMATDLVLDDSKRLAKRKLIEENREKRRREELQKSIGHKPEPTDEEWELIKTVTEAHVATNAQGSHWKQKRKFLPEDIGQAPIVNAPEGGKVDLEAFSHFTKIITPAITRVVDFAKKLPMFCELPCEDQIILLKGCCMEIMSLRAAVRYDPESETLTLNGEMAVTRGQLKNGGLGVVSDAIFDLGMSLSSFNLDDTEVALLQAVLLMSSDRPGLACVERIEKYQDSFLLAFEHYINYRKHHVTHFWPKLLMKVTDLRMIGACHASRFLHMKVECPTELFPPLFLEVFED
# How it was run: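 Agonist-mode beta-lactamase reporter assay, HEK 293 cells, 2% charcoal/dextran FBS; cells plated 4 hrs, compound 18 hrs at 37 C, CCF4 2 hrs RT. Normalized to 10 nM T3 (100%) and DMSO (0%); Hill fit gives EC50, efficacy.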
# [6] = qHTS assay for small molecule antagonists of retinoid X receptor alpha signaling (AID 588546; active means well fitted inhibition curve with a large enough effect in the signal ratio, with a control signal flat, not every such curve was filed as active; the % refers to the signal ratio; further: potency means the concentration at half of the fitted maximal effect;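 on max response: cells stimulated with 9-cis-retinoic acid as agonist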); details: HEK293T RXRa-UAS-bla, beta-lactamase ratio, antagonist mode; measured here: W530 green channel, cytotoxicity proxy
# How it was run: (§1)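 Beta-lactamase reporter inhibition, read as CCF4 fluorescence ratio (ex 405, em 460/530 nm) after 2 h at RT. HEK293T UAS-bla cells, 2500/well, were stimulated with 9-cis-RA at 500 or 100 nM final alongside test compound for 18 h at 37 C.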
# [7] = biological target: Retinoic acid receptor RXR-alpha (Homo sapiens) (UniProt P19793); experiment: as above; details: HEK293T RXRa-UAS-bla, beta-lactamase ratio, antagonist mode
# How it was run: as §1
# [8] = biological target: Voltage-gated inwardly rectifying potassium channel KCNH2 (Homo sapiens) (UniProt Q12809); experiment: qHTS Assay for Small Molecule Inhibitors of the Human hERG Channel Activity (AID 588834);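 further: lower thallium flux fluorescence means stronger hERG block; nearly all actives have a fitted effect of over 50% in size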; further: potency means the concentration at half of the fitted maximal effect
# Sequence of Voltage-gated inwardly rectifying potassium channel KCNH2 (Homo sapiens) (Q12809 whole entry, looked up): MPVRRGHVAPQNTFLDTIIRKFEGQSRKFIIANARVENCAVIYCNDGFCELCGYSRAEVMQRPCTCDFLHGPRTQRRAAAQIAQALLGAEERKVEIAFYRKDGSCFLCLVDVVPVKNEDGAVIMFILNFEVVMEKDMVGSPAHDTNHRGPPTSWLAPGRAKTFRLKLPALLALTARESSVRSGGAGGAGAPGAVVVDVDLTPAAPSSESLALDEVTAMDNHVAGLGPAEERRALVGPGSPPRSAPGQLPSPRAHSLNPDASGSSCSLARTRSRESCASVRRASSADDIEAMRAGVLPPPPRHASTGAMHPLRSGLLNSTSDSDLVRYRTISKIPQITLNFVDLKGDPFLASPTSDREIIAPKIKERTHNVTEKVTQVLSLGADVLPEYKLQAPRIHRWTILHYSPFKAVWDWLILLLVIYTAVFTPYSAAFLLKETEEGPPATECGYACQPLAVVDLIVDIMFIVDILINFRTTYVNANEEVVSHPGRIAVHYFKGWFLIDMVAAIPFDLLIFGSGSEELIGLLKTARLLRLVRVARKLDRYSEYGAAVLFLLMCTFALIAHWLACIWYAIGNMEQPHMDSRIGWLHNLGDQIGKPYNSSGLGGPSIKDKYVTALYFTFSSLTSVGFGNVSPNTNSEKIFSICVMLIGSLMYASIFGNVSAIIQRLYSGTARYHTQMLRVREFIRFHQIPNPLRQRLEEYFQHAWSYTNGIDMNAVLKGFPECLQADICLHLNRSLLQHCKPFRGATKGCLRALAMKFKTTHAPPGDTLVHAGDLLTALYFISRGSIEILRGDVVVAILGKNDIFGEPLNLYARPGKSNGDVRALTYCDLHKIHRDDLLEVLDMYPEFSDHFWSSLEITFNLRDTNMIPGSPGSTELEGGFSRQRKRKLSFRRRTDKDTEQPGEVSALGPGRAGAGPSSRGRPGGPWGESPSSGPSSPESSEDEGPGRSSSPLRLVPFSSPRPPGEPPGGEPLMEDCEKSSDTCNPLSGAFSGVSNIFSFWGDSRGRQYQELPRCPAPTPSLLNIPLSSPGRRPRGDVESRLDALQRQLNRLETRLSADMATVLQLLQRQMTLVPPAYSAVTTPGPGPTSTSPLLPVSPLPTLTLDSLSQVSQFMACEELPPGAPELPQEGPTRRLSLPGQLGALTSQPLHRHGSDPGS
# How it was run: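 Kinetic FDSS fluorescence; U2OS + hERG BacMam (~100 virus particles/cell); FluxOR Tl+ flux; ~10 min cpd; AC50 (Hill).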
# [9] = biological target: Luciferin 4-monooxygenase (Photinus pyralis) (UniProt P08659); experiment: Biochemical firefly luciferase enzyme assay for NPC (AID 624030);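 further: purified P. pyralis luciferase at 10 nM with luciferin and ATP substrate; series mostly up to about 59 µM; nearly all actives have a fitted effect of over 70% in size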
# Sequence of Luciferin 4-monooxygenase (Photinus pyralis) (P08659 whole entry, looked up): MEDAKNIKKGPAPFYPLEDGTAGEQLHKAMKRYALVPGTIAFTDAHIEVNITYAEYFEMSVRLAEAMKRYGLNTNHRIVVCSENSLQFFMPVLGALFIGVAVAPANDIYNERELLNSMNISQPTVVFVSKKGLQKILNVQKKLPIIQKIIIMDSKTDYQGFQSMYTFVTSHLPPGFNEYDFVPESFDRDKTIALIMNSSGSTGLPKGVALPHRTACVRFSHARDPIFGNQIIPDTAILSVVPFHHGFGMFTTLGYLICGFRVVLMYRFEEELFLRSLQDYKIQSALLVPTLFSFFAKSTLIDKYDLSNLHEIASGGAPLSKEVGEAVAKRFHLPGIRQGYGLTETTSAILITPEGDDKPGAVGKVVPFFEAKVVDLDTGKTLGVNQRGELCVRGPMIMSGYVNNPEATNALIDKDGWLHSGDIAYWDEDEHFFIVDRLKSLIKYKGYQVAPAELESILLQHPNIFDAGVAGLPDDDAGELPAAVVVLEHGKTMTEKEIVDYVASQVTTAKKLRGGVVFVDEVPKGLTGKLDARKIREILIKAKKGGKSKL
# How it was run: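 Purified P. pyralis luciferase at 10 nM in 50 mM Tris Acetate (final), luminescence read within 5 minutes of enzyme addition to compounds. Activity normalised to PTC124 versus DMSO; concentration-response curves classed by r2, magnitude and activity.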
# [10] = S16 Schwann cell viability assay (CellTiter-Glo assay) (AID 624031);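 further: native untransfected S16 rat Schwann cells; cellular ATP luminescence as a viability measure; series mostly up to about 58 µM; nearly all actives have a fitted effect of over 70% in size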
# How it was run: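 Following overnight culture in 10% FBS DMEM, parental S16 rat Schwann cells are dosed for 24 h at 37 °C. Viability is read as CellTiter-Glo luminescence and expressed as % activity relative to DMSO (0%) and no-cell wells.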
# [11] = S16 Schwann cell PMP22 intronic element firefly luciferase assay (AID 624032); further: series mostly up to about 58 µM; nearly all actives have a fitted effect of over 30% in size
# How it was run: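 Rat S16 Schwann cells stably carrying firefly luciferase driven by a PMP22 intronic element, in 10% FBS, treated 24 h at 37 C. ONE-Glo luminescence normalized to PTC124 control and DMSO (0%); curves classed by r2, magnitude and activity.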
# [12] = S16 Schwann cell PMP22 intronic element beta-lactamase assay (AID 624044; calls by dose curve; further: nearly all actives have a fitted effect of over 15% in size)
# How it was run: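 Rat S16 Schwann cells with beta-Lac driven by a PMP22 intronic element, compound-treated 24 h at 37 °C. LiveBLAzer FRET B/G read: 460 nm normalized to potassium clavulanate vs DMSO; 535 nm FRET as viability; concentration-effect curves classified.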
# [13] = qHTS assay for small molecule agonists of the antioxidant response element (ARE) signaling pathway (AID 651741; active means well fitted activation curve with a large enough effect in the signal ratio; the % refers to the signal ratio)
# How it was run: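 HepG2 ARE-bla cells plated at 2,000 cells/well and incubated 5 h at 37 C/5% CO2 received 23 nL compound in DMSO. After 16 h at 37 C, LiveBLAzer B/G FRET substrate was applied for 2 h at room temperature and fluorescence read.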
# [14] = biological target: Peroxisome proliferator-activated receptor gamma (Homo sapiens) (UniProt P37231); experiment: qHTS assay for small molecule antagonists of peroxisome proliferator-activated receptor gamma signaling (AID 588537; active means well fitted inhibition curve with a large enough effect in the signal ratio, with a control signal flat, not every such curve was filed as active; the % refers to the signal ratio;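 further: reporter cells co-stimulated with 50 nM rosiglitazone agonist during compound treatment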)
# Sequence of Peroxisome proliferator-activated receptor gamma (Homo sapiens) (P37231 whole entry, looked up): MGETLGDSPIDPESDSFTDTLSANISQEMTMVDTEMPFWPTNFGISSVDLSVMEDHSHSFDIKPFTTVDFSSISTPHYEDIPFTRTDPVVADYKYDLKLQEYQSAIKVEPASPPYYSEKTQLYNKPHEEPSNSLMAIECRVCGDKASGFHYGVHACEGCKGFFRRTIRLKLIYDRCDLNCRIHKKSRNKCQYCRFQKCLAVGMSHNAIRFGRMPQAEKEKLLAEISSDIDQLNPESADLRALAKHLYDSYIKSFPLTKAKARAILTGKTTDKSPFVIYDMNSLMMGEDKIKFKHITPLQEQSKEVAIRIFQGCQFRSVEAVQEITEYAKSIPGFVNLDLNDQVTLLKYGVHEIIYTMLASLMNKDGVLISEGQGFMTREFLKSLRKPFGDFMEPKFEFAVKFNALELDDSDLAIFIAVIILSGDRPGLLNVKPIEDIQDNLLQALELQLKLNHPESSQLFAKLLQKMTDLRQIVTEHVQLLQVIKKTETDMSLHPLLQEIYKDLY
# How it was run: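 Step one: plate 3000 HEK293 UAS-bla cells per well in medium with 1% stripped serum and hold 6-6.5 h at 37 C. Step two: add compound and 50 nM agonist for 16 h. Step three: CCF4 loading, fluorescence read.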
# [15] = biological target: Thyroid hormone receptor beta (Homo sapiens) (UniProt P10828); experiment: qHTS assay for small molecule antagonists of thyroid hormone receptor beta signaling (AID 588547; active means well fitted inhibition curve with a large enough effect in the signal ratio, with a control signal flat, not every such curve was filed as active; the % refers to the signal ratio;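 further: cells stimulated with 0.4 nM T3 agonist during compound exposure; series mostly up to about 77 µM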); details: TR-UAS-bla HEK293, beta-lactamase ratio, antagonist mode, 18 h
# How it was run: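 TR-UAS-bla GripTite HEK293 cells in 2% charcoal/dextran FBS medium; compounds 0.59 nM to 92 uM with T3 at 0.4nM final, 18 h at 37 C. Beta-lactamase read by CCF4 fluorescence (460/530 nm); Hill fits gave IC50 and efficacy.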
compound,measurement,setting,value
C=CCN=C=S,Potency,[1],inactive
same,outcome,[2],inactive
same,max response,[3],2.45%
same,Potency,[4],inactive
same,outcome,[5],inactive
same,max response,[6],-9.62%
same,max response,[7],5.52% (inactive)
same,Potency,[8],inactive
same,Potency,[9],inactive
same,Potency,[10],inactive
same,Potency,[11],inactive
same,Potency,[12],inactive
same,Potency,[13],inactive
O=c1[nH]c(=O)n(Cl)c(=O)n1Cl,Potency,[14],inactive
same,max response,[3],-3.39%
same,Potency,[4],inactive
same,outcome,[5],inactive
same,activity change % (negative = inhibition),[15],1.99% (inactive)
same,Potency,[10],inactive
same,Potency,[11],inactive
same,Potency,[12],inactive
same,Potency,[13],inactive
C[C@@H]([C@H](O)c1ccccc1)N(C)C,Potency,[8],inactive
CCC(=O)O[C@]1(c2ccccc2)CCN(C)C[C@H]1C,Potency,[8],inactive
O=C1C[C@@H]2OCC=C3CN4CC[C@]56c7ccccc7N1[C@H]5[C@H]2[C@H]3C[C@H]46 (tested in a mixture with another compound),Potency,[8],25.1 µM (active) and inactive
CC(=O)[C@H]1CC[C@H]2[C@@H]3CC[C@@H]4C[C@H](O)CC[C@]4(C)[C@H]3CC[C@]12C,Potency,[8],inactive
CCCCCCC(=O)O[C@H]1CC[C@H]2[C@@H]3CC[C@H]4CC(=O)C=C(C)[C@]4(C)[C@H]3CC[C@]12C,Potency,[8],14.1 µM (active)
CC(=O)OCC(=O)[C@H]1CC[C@H]2[C@@H]3CC[C@H]4C[C@H](O)CC[C@]4(C)[C@H]3C(=O)C[C@]12C,Potency,[8],inactive
COc1ccc2c3c1O[C@H]1[C@@H](O)C=C[C@H]4[C@@H](C2)NCC[C@@]341,Potency,[8],inactive
COC(COC(N)=O)C1=C(N2CC2)C(=O)C(C)=C(N2CC2)C1=O (configuration not stated),Potency,[8],inactive
CCN(CC)c1ncnc2c1ncn2[C@@H]1O[C@H](COP(=O)(O)OP(=O)(O)C(Br)(Br)P(=O)(O)O)[C@@H](O)[C@H]1O,Potency,[8],inactive
OC[C@@H](O)[C@H]1O[C@@H]2O[C@@H](C(Cl)(Cl)Cl)O[C@@H]2[C@H]1O,Potency,[8],inactive
O=CC=O,max response,[3],-3.86%
same,Potency,[4],inactive
same,outcome,[5],inactive
same,max response,[6],5.31%
same,max response,[7],9.93% (inactive)
same,activity change % (negative = inhibition),[15],-1.9% (inactive)
same,Potency,[8],inactive
same,Potency,[9],inactive
same,Potency,[10],inactive
same,Potency,[11],inactive
same,Potency,[12],inactive
C[C@]12CC[C@H](O)C[C@H]1CC[C@@H]1[C@@H]2CC[C@]2(C)[C@@H](c3ccc(=O)oc3)C[C@H]3O[C@]132,Potency,[8],inactive
C=C[C@H]1CN2CC[C@H]1C[C@@H]2[C@@H](O)c1ccnc2ccccc12,Potency,[8],14.1 µM (active)
CCN(CC)CCO[C@H]1CC[C@@]2(C)C(=CC[C@@H]3[C@@H]2CC[C@]2(C)C(=O)CC[C@@H]32)C1,Potency,[8],inactive
C[N+]1(C)CCC(OC(=O)C(c2ccccc2)c2ccccc2)CC1,Potency,[8],inactive
COc1ccc(OC)c([C@@H](O)[C@H](C)N)c1,Potency,[8],inactive
CN1[C@H]2CC[C@@H]1[C@@H](C(=O)O)[C@@H](OC(=O)c1ccccc1)C2,Potency,[8],inactive
CCCN1CCCC2Cc3[nH]ncc3CC21 (configuration not stated),Potency,[8],inactive
C[C@H]1CC[C@]2(NC1)O[C@H]1C[C@H]3[C@@H]4CC[C@H]5C[C@@H](O)CC[C@]5(C)[C@H]4CC[C@]3(C)[C@H]1[C@@H]2C,Potency,[8],inactive
CC(=O)O[C@H]1CC[C@@]2(C)C(=CC[C@@H]3[C@@H]2CC[C@]2(C)C(=O)CC[C@@H]32)C1,Potency,[8],inactive
O=C1C=C2C=C[C@@H]3C[C@@]2(O1)[C@H]1CCCCN31,Potency,[8],inactive
CN(C)[C@@H]1C(=O)C(C(N)=O)=C(O)[C@@]2(O)C(=O)C3=C(O)c4c(O)ccc(Cl)c4[C@@](C)(O)[C@H]3C[C@@H]12,Potency,[8],inactive
C[N+]1([O-])[C@@H]2CC[C@H]1CC(OC(=O)C(CO)c1ccccc1)C2 (some centres not stated),Potency,[8],inactive
Cc1ccccc1-n1c(C)nc2ccccc2c1=O,Potency,[8],inactive
C[C@@H](Cc1ccccc1)N(C)C,Potency,[8],inactive
CC[C@H](C)[C@H]1O[C@]2(C=C[C@@H]1C)C[C@@H]1C[C@@H](C/C=C(\C)[C@@H](O[C@H]3C[C@H](OC)[C@@H](O[C@H]4C[C@H](OC)[C@@H](O)[C@H](C)O4)[C@H](C)O3)[C@@H](C)/C=C/C=C3\CO[C@@H]4[C@H](O)C(C)=C[C@@H](C(=O)O1)[C@]34O)O2,outcome,[2],inactive
same,max response,[6],-21.4%
same,Potency,[7],12.6 µM (active)
same,Potency,[8],inactive
CNc1ccc(C(=O)CC(O)CCC(C)C2OC(=O)CC(O)CC(=O)CC(O)CC(O)CC(O)CC(O)CC3(O)CC(O)C(C(=O)OC)C(CC(O[C@@H]4O[C@H](C)[C@@H](O)[C@H](N)[C@@H]4O)/C=C/C=C/C=C/C=C/C=C/C=C/C=C/C2C)O3)cc1 (some centres not stated),Potency,[8],inactive
